# Source: PubChem BioAssay AID488899 (Broad Institute, 2010)
# Among all 330,000 compounds or so, about 2,800 (0.85%) were called active. For the sample, actives were picked, then their nearest neighbours and some compounds at random. Unmarked numbers belong to inactive results.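 Rule for the calls: active = mean inhibition across replicates of 60% or more, whatever share of single replicates reaches that level; inconclusive = some that reach 60%, reason not given; inactive = mean inhibition across replicates below 60%.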
# Assay: inhibitors of MITF-dependent TRPM1 promoter reporter, primary screen, cell-based, SK-MEL-5, single point, luciferase (AID 488899)
# Conditions: SK-MEL-5 TRPM1 promoter luciferase, 24 h; at 12.5 µM; hits give high values
row,Structure (SMILES),inhibition
1,O=C1c2ccccc2C(=O)N1CC1c2ccccc2CCN1S(=O)(=O)c1ccccc1 (stereo not drawn),-6.02%
2,Cc1cc(C)cc(OCC(=O)NNC(=O)c2cc3ccccc3oc2=O)c1,-14.8%
3,COc1ccccc1NC(=O)CCCc1c[nH]c2ccccc12,-1.28%
4,N#Cc1ccc(Oc2ccc(C(F)(F)F)cc2NC(=O)c2ccc(F)cc2)cc1,-2.39%
5,CCOCCCn1c(NN)nc2ccccc2c1=O,10.3%
6,Cc1cccc(N(C(=O)Cn2nnc(-c3ccc(C)o3)n2)C(C(=O)NC2CCCC2)c2ccncc2)c1 (stereo not drawn),3.32%
7,Cc1c(NC(=O)CSc2cccc3cccnc23)c(=O)n(-c2ccccc2)n1C,35.6%
8,C=CCn1c(C)cc(C2=NNC(=NCC)SC2)c1C,98.4% (active)
9,CC(C)[C@@H](NC(=O)OC(C)(C)C)C(=O)NCC1CCC(C(=O)N[C@@H](Cc2ccccc2)C(=O)O)CC1 (stereo partly drawn),-3.13%
10,COc1ccc(C(=O)Nc2ccccc2C(=O)N/N=C/c2ccc(O)c(OC)c2)cc1,73.3% (active)
11,CC(C)(C)n1nc(Cc2cccc3ccccc23)c(C#N)c1N,4.42%
12,CCc1cc(-c2nnc(SCC(=O)NC3CC3)n2C)cs1,-9%
13,C/C(=N\OCC(=O)O)c1ccc(Cl)cc1,-2.61%
14,CC[C@H]1CN2CCc3cc(OC)c(OC)cc3[C@@H]2C[C@@H]1C[C@H]1NCCc2cc(OC)c(OC)cc21,85.1% (active)
15,O=C1C(Cl)=C(Oc2ccccc2)C(=O)c2ccccc21,89.7% (active)
16,S=C(NCCCc1ccccc1)Nc1ccc(Br)cc1,-6.26%
17,COc1ccc(Cc2nnc(N/N=C/c3ccccc3O)[nH]c2=O)cc1OC,64% (active)
18,C=C(C)C(=O)O[C@H]1C/C(C)=C\C(=O)/C=C(\C)[C@H](O)[C@@H]2OC(=O)C(=C)[C@@H]21,85.9% (active)
19,CC1(C)C2CCC1(C)C(OC(=O)c1ccc(O)cc1)C2 (stereo not drawn),-0.433%
20,CC(=O)/C(=N\Nc1ccc(Cl)cc1Cl)Sc1cccc2cccnc12,65.6% (active)
21,COc1ccc(C(=O)/C=C/Nc2ccccn2)cc1,67.5% (active)
22,Nc1nc(SCC(=O)N2CCN(S(=O)(=O)c3ccc(Cl)cc3)CC2)n[nH]1,-2.96%
23,COC(=O)c1sccc1NC(=S)Nc1ccc(C)cc1,-74.3%
24,CCCCN1CC(CO)Oc2cccc(F)c2S1(=O)=O (stereo not drawn),0.622%

row,Structure (SMILES),inhibition
1,CCOC(=O)CCC(NC(=O)c1ccc(CNc2nc3cc(C(F)(F)F)ccc3nc2C(=O)OCC)cc1)C(=O)OCC (stereo not drawn),3.92%
2,CC1CC(C)CN(CC(=O)N2c3ccccc3CCc3ccccc32)C1 (stereo not drawn),-0.982%
3,CC(C)(C)c1ccc(OC2=CS(=O)(=O)c3ccccc32)cc1,-25.6%
4,COCCN(Cc1cc2cc3c(cc2nc1Cl)OCO3)C(=O)c1cccc(C)c1,10%
5,CCN(CC)S(=O)(=O)c1ccc(Cl)c(NC(=O)c2ccncc2)c1,0.4%
6,CC(C)(C)OC(=O)C[C@@H]1C/C=C\C[C@@H](CC(=O)N[C@H](CO)Cc2ccccc2)C(=O)NC[C@@H](c2ccccc2)OC1=O,1.12%
7,COc1ccc(Nc2ncnc3ccc(Br)cc23)c(OC)c1,67.9% (active)
8,CCCOc1ccc(C(=O)C(CCC(CNCC)C(=O)c2ccc(OCCC)cc2)CNCC)cc1 (stereo not drawn),102% (active)
9,C=CCn1c(CNS(=O)(=O)c2ccc(Br)cc2)nnc1SC,-0.805%
10,CCOc1ccc(CCNC(=O)COC(=O)C2CCN(S(=O)(=O)c3ccccc3)CC2)cc1OCC,9.54%
11,COc1cc(CC(=O)Nc2nc(-c3ccc(F)c(F)c3)cs2)cc(OC)c1OC,0.159%
12,CC[C@]1(O)CC2CN(CCc3c([nH]c4ccccc34)[C@@](C(=O)OC)(c3cc4c(cc3OC)N(C=O)[C@H]3[C@@](O)(C(=O)OC)[C@H](OC(C)=O)[C@]5(CC)C=CCN6CC[C@]43[C@@H]65)C2)C1 (stereo partly drawn),45.8%
13,Cn1c(=O)n(C)c2cc(S(=O)(=O)N3CCCc4ccccc43)ccc21,0.873%
14,CC(=O)Nc1ccc(NC(=O)C(C)OC(=O)c2ccccc2C(=O)c2ccc(Cl)c([N+](=O)[O-])c2)cc1 (stereo not drawn),75.9% (active)
15,NC(=O)C1(N2CCCC2)CCN(Cc2ccccc2)CC1,-3.66%
16,Cc1coc2c(O)cc3c(c12)OC1(N2CCCCC2)C(=O)NCCCC31 (stereo not drawn),77.4% (active)
17,Cc1ccc(-n2c(O)c(C=Nc3ccc(S(=O)(=O)Nc4ncccn4)cc3)c3ccccc3c2=O)cc1C,7.63%
18,Nc1ccc(-n2nncc2-c2ccco2)cc1,-11.2%
19,CCc1ccc(OCC2c3cc(OC)c(OC)cc3CCN2C(C)=O)cc1 (stereo not drawn),-0.63%
20,COC(=O)C(C)Oc1ccc2c(c1)O/C(=C\c1cccc(Br)c1)C2=O (stereo not drawn),-3.21%
21,CN(CC(=O)NCCc1ccc(F)cc1)CC(=O)Nc1ccc(F)c(F)c1F,19.3%
22,Cc1cc([N+](=O)[O-])c(=O)[nH]c1C,-0.774%
23,COc1ccc(/C=N/Nc2ccccc2C(=O)O)cc1,-4.16%
24,O=c1ccn([C@@H]2O[C@H](CNS(=O)(=O)c3cc4ccccc4s3)[C@@H](O)[C@H]2O)c(=O)[nH]1,-0.592%

row,Structure (SMILES),inhibition
1,Cc1ccc(NC(=O)CN2CCCCC2)c2c1CC(C)(C)O2,-7.61%
2,COC(=O)c1ccc(NCc2cc(O)ccc2O)cc1,-5.57%
3,CC(C)c1cc(C(=O)N/N=C/C(Br)=C/c2ccccc2)n[nH]1,11.7%
4,CSc1nnc(NC(=O)c2nc(S(=O)(=O)Cc3ccc(C)cc3)ncc2Cl)s1,62.7% (active)
5,O=C(COC(=O)C1CCN(S(=O)(=O)c2ccc3c(c2)OCCO3)CC1)Nc1ccccc1OC(F)F,-1.73%
6,COc1ccccc1N1CCN(S(=O)(=O)c2ccc(Cl)cc2)CC1,8.65%
7,O=C(O)c1ccc(S(=O)(=O)c2ccccc2)s1,11.8%
8,CCN1CCN(C(=O)CSc2ccc(C)cc2)CC1,-21.2%
9,Nc1ccc2c(c1)C(O)c1ccc(Cl)cc1-2 (stereo not drawn),-6.14%
10,CC(=O)N(C1=C(Cl)C(=O)c2ccccc2C1=O)c1ccc(C(=O)O)cc1,11.6%
11,CC(C)C[C@@H](NC(=O)[C@H]1CCCN1C(=O)Cc1ccccc1)C(N)=O,0.4%
12,N#CC1(Nc2ccc(-c3ccc(Cl)cc3)cc2)CCCC1,-58.9%
13,CCN(CC)CCNS(=O)(=O)c1ccc(/C=C/C(=O)O)cc1,14.7%
14,CC(=O)Oc1ccc2c(c1)C(=O)c1ccccc1C2=O,-2.87%
15,Cn1c2ccccc2c2c(C(=O)N3CCN(c4ccc(F)cc4)CC3)cn(C3CCCC3)c(=O)c21,-8.48%
16,COc1ccc2sc(-c3ccc(N(C)C)cc3)c(-c3ccc4cc[nH]c4c3)c2c1,-103%
17,CCCCOc1ccc(C(=O)NN2CCN(C)CC2)cc1,-7.2%
18,O=C(Nc1ccncc1)c1ccc(Cl)c([N+](=O)[O-])c1,-0.779%
19,CC(C)(C)OC(=O)NC(Cc1ccccc1)C(=O)NC(CSC1CCCCO1)C(=O)NN (stereo not drawn),-5.98%
20,O=C(NC1=CC(=O)c2ccccc2C1=O)c1ccccc1,94.4% (active)
21,Cc1ccc(C)c(S(=O)(=O)N(C)c2ccc(OC(=O)C3CCN(C(=O)c4ccc(F)cc4)CC3)cc2)c1,-0.817%
22,CC(C)c1ccc(Cc2nnc(NCCCO)[nH]c2=O)cc1,-0.574%
23,Cn1cc(S(=O)(=O)N2CCN(c3ccc(F)cc3)CC2)c(=O)n(C)c1=O,1.94%
24,C/C(=N\NC(=O)c1ccccc1F)c1ccccn1,62.2% (active)

row,Structure (SMILES),inhibition
1,Cc1c(NC(=O)Nc2ccccc2Cl)sc(=S)n1C,-9.97%
2,CC(=O)Oc1c(C(=O)c2nnc(C)o2)c(=O)n(Cc2ccccc2)c2ccccc12,66% (active)
3,COc1cc(SC)ccc1C(=O)Nc1nc(C)cs1,88.5% (active)
4,O=C(c1ccccc1)N1CCN(c2ccc([N+](=O)[O-])c(NCc3ccco3)c2)CC1,5.6%
5,O=C(C1CC(=O)N(C2CCCC2)C1)N1CCN(c2cccc(C(F)(F)F)c2)CC1 (stereo not drawn),3.91%
6,Cc1ccc(NC(=S)NC(NC(=O)Cc2cccc3ccccc23)C(Cl)(Cl)Cl)cc1 (stereo not drawn),36%
7,Cc1cc(C)nc(SCc2ccccc2C#N)n1,4.69%
8,O=C(NC(Nc1nc2ccc([N+](=O)[O-])cc2s1)(C(F)(F)F)C(F)(F)F)c1ccccc1,70.9% (active)
9,OCC1(CO)CC2(C1)CC(CO)(CO)C2,-3.8%
10,Cc1ccc(CNC(=O)c2ccc(CS(=O)Cc3cccc(Cl)c3)o2)cc1 (stereo not drawn),2.54%
11,COc1cc2c(cc1OC)C(C)N(S(=O)(=O)c1cnc(Cl)c(Cl)c1)CC2 (stereo not drawn),76% (active)
12,CCOC(=O)C1(Cc2ccccc2C)CCCN(S(C)(=O)=O)C1 (stereo not drawn),0.048%
13,Brc1ccc2ncnc(NCc3cccnc3)c2c1,-1.36%
14,CN(CC(=O)O)C(=O)c1ccccc1,-4.07%
15,CC1=Nn2c(nnc2-c2ccccc2)SC1,-0.377%
16,CCOc1ccc(NC(=O)CSc2ncnc3c2sc2ccccc23)cc1,4.52%
17,O=C(CN1C(=O)c2ccccc2S1(=O)=O)N1CCc2ccccc21,74.1% (active)
18,CCCC(O)(c1ccccc1)C(c1ccccc1)c1ccccn1 (stereo not drawn),4.1%
19,O=C(NCCc1ccccc1)c1cccc(NC(=O)c2ccccc2)c1,-26.7%
20,CCN(CC)CCCN=Cc1c(O)n(-c2ccc(C)cc2)c(=O)c2ccccc12,-6.61%
21,O=C(c1cc(COc2ccc(F)cc2F)on1)N1CCOCC1,-44.5%
